Results filed as inconclusive are left out. Active and inactive are the calls of the source. The call rests on the fitted dose curve; in most records, active means well fitted inhibition curve with a large enough effect; inconclusive means small, poorly fitted or top-dose-only effect; inactive means flat fitted curve, though single readings scatter.
system: astro; experiment: Drug repurposing screens with cells derived from glioblastoma tumor samples (AID 1345199); conditions: viability, ATP luminescence, 48 h; series mostly up to 45.9 µM; activity, negative = cell killing: at the top concentration; further: nearly all actives have a fitted effect of over 40% in size
Method: CD133+ cells were isolated from GBM patient biopsies and cultured as neurospheres. Neurospheres from four patients were used to screen the NCATS pharmaceutical collection (NPC) library of approved drugs and bioactive compounds. […] The neurospheres were incubated with drugs for 48 hours in 1536-well format, then assayed with an ATP content cell viability assay. […] These hits were cherry picked to confirm activity in the four original GBM lines screened plus three other slower growing GMB lines (unable to yield enough cells for a full primary screen). Variable activities of the confirmed primary hits in the different GBM patient lines were observed. The patient line 206 responded to the greatest number of compounds and line 923 responded to the least amount of active compounds.
On the % scale 0 is the no-effect control and ±100 the full control effect; potency means the concentration at half of the fitted maximal effect.

Compound | activity, negative = cell killing | Potency
CCCCCCCCCCCCSCCOCCO | -15.1% (inactive) | 
CC(C)[C@@H]1CC[C@@H](C)CC1=O | -15.9% (inactive) | 
CC(C)(C)NCC(O)COc1cccc2c1C[C@H](O)[C@H](O)C2 (stereo not given in full) | -13.7% [at 21.2 µM] (inactive) | 
CCOC(=O)[C@H](CCc1ccccc1)N[C@@H](C)C(=O)N1[C@H](C(=O)O)C[C@H]2CCCC[C@@H]21 |  | inactive
CCN(CC)CCOC(=O)C(Cc1cccc2ccccc12)CC1CCCO1 (stereo not given) | -12.3% [at 21.2 µM] (inactive) | 
CN1CCc2cccc3c2[C@H]1Cc1ccc(O)c(O)c1-3 |  | 20 µM (active)
CCOc1ccc(NC(C)=O)cc1 | -12.3% (inactive) | 
CCOCCn1c(N2CCCN(C)CC2)nc2ccccc21 | -19.1% (inactive) | 
CCC(Cc1c(I)cc(I)c(N)c1I)C(=O)O (stereo not given) | -12.3% [at 21.2 µM] (inactive) | 
CCc1ccc(C(=O)C(C)CN2CCCCC2)cc1 (stereo not given) | 2.33% (inactive) | 
CCCCCCCCOc1ccc(C(=O)c2ccccc2)c(O)c1 | -15.1% (inactive) | 
CCCCCCCCCCC[C@@H](C[C@@H]1OC(=O)[C@H]1CCCCCC)OC(=O)[C@H](CC(C)C)NC=O |  | 22.4 µM (active)
c1ccc(CC2=NCCN2)cc1 | -9.38% [at 21.2 µM] (inactive) | 
O=C(O)P(=O)(O)O | -6.42% (inactive) | 
CN1CCC(OC(c2ccccc2)c2ccccc2)CC1 | 1.73% [at 21.2 µM] (inactive) | 
CN1CCN(C2=Nc3cc(F)ccc3Cc3ccccc32)CC1 | -27.4% (inactive) | 
COc1cc(C(=S)N2CCOCC2)ccc1O | -14.8% (inactive) | 
COc1ccc(S(=O)(=O)N2c3ccc(Cl)cc3[C@@](O)(c3ccccc3Cl)[C@H]2C(=O)N2CCC[C@@H]2C(N)=O)cc1OC | -11.4% (inactive) | 
O=C(Nc1ccccc1)OCC(CN1CCCCC1)OC(=O)Nc1ccccc1 (stereo not given) | -19% [at 21.2 µM] (inactive) | 
CCc1oc2ccccc2c1C(=O)c1cc(Br)c(O)c(Br)c1 |  | 28.2 µM (active)

Compound | activity, negative = cell killing | Potency
CCC(CC)(CC(=O)Nc1cccc(/C=C/c2nc(C3CCC3)cs2)c1)C(=O)O |  | 15.8 µM (active)
N#C/C(=C1\SCC(c2ccccc2Cl)S1)n1ccnc1 (stereo not given) | -7.32% (inactive) | 
O=C(O)CCc1nc2ccccc2[nH]1 | -10.5% (inactive) | 
COc1ccc(-c2cc(C(F)F)nn2-c2ccc(S(N)(=O)=O)cc2)cc1F | -11.3% (inactive) | 
C[C@@H](O)[C@H]1C(=O)N2C(C(=O)O)=C([C@H]3CCCO3)S[C@H]12 | -8.55% (inactive) | 
CN(C)CCN1C(=O)c2ccccc2N(C)c2ccccc21 | -15.4% (inactive) | 
O=C1C(O)=C(O)C(=O)C(O)=C1O | -3.73% (inactive) | 
C#C[C@]1(O)CC[C@H]2[C@@H]3[C@H](C)CC4=C(CCC(=O)C4)[C@H]3CC[C@@]21C | -5.59% (inactive) | 
CC[N+](C)(CC)CCOC(=O)C(O)(c1ccccc1)C1CCCCC1 (stereo not given) | -9.63% (inactive) | 
CC(=O)NC(=O)c1ccccc1O | -15.6% (inactive) | 
CCOC(=O)Nc1ccc2c(c1)N(C(=O)CCN1CCOCC1)c1ccccc1S2 | -17% [at 21.2 µM] (inactive) | 
O=C(CCCN1CC=C(n2c(=O)[nH]c3ccccc32)CC1)c1ccc(F)cc1 | -12.7% (inactive) | 
CC(=O)NO | -10.1% (inactive) | 
Cn1c(=O)c2[nH]c(Br)nc2n(C)c1=O | -10.1% (inactive) | 
CCNC(=O)/C=C/c1cccc(Br)c1 | -3.15% (inactive) | 
C=C[C@H]1CN2CC[C@H]1C[C@H]2[C@H](O)c1ccnc2ccc(OC)cc12 |  | inactive
Nc1nc(-c2ccccc2)c(Br)c(=O)[nH]1 | -20.9% (inactive) | 
OC(C#CCN1CCCC1)(c1ccccc1)c1ccccc1 | -20.4% (inactive) | 
NC(=O)c1ccccc1O | -12.5% (inactive) | 
O=C(O)Cc1csc(-c2ccc(Cl)cc2)n1 | -6.09% (inactive) | 

Reference: PubChem BioAssay (NCATS)
